Data: the supplement of paper PMC6555819

Experiments:
Assay in all cases: PBM binding z-score (relative to random genomic background probes); higher = stronger binding; sequences stand for … in GC…GCGATTGACAGCGTAGAATGAAGG
[1] = tested on: FXR:RXRa (NR concentration 270 nM, RXRa partner concentration 90 nM)
In short: (§1)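 Random background probes are the reference for binding z-scores. These scores derive from regression-normalized fluorescence on custom Agilent 4×180K protein-binding microarrays incubated 1 h with ligand-free nuclear receptor dimers. Binding was detected with antibodies against each partner (one per run).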

[2] = tested on: LXRa:RXRa (NR concentration 270 nM, RXRa partner concentration 90 nM)
In short: as §1

[3] = tested on: LXRa homodimer (NR concentration 270 nM)
In short: as §1

[4] = tested on: LXRb:RXRa (NR concentration 270 nM, RXRa partner concentration 90 nM)
In short: as §1

[5] = tested on: LXRb homodimer (NR concentration 270 nM)
In short: as §1

[6] = tested on: PPARa:RXRa (NR concentration 270 nM, RXRa partner concentration 90 nM)
In short: as §1

[7] = tested on: PPARg:RXRa (NR concentration 180 nM, RXRa partner concentration 90 nM)
In short: as §1

[8] = tested on: PPARg:RXRa 270nM:90nM, anti-RXR (NR concentration 270 nM, RXRa partner concentration 90 nM)
In short: as §1

[9] = tested on: PPARg:RXRa 30nM:10nM, anti-RXR (NR concentration 30 nM, RXRa partner concentration 10 nM)
In short: as §1

[10] = tested on: PPARg:RXRa 90nM:30nM, anti-RXR (NR concentration 90 nM, RXRa partner concentration 30 nM)
In short: as §1

Sequence	PBM binding z-score [1]	PBM binding z-score [2]	PBM binding z-score [3]	PBM binding z-score [4]	PBM binding z-score [5]	PBM binding z-score [6]	PBM binding z-score [7]	PBM binding z-score [8]	PBM binding z-score [9]	PBM binding z-score [10]
TCATGTAGATCAACAGGAGGTTAAGAAAGATCGA	0.191	1.12	0.0437	0.814	-0.691	1.38	0.396	1.35	2.65	1.97
TCTTGTAGATCAAAGTTTAAGAAAGCCGAAGCCT	0.983	1.1	0.0318	0.659	0.169	2.46	4.04	5.01	5.17	5.73
TTACCAAGGTGAGCTGAGGGCGTTGATCCAACTC	0.29	-0.133	-0.543	-0.27	-1.16	0.372	-0.203	-0.041	-0.278	-0.0993
CCTACTGGGCCATTCAGAGGTCATGGATCATATG	2.57	4.16	5.17	3.61	-0.202	4.54	2.64	3.6	1.23	3.29
TTACCAAGGAGAAAGGTCGTTGATGCACGCCTTG	1.02	1.35	0.0075	1.32	-0.338	2.37	2.36	4.03	2.56	3.74
TCTCGGAGGACACGAAAGGTCAGAGTTCGACATC	3.3	4.16	4.17	3.5	0.134	3.71	1.72	3.4	2.89	3.12
CGTCCAAGGTCATAGGAGGTCAGTAAAGACAGAT	7.75	7.7	5.05	6.36	1.18	5.96	5.82	6.05	2.41	4.8
GGAACGAGGGCATTAGAGTTGATAGCATGGCGAT	0.899	2.35	-0.104	0.257	-0.699	1.22	0.982	0.676	0.105	0.129
AGAACGAGGGCAATGACTTGATAGCACGGGTGGC	0.827	0.481	-0.243	-0.0938	-0.458	1.43	1.71	0.813	0.00433	0.55
ACTAGCAGGCCAAGTATGGGTCACTCAAACAAAG	0.0234	0.143	-0.148	0.932	-0.854	1.74	0.661	0.755	-0.094	0.375
ACTTTCGGGTCAACGAGGTTATAGCACGCGTATA	6.38	5.02	0.999	4.56	1.45	5.52	4.94	5.18	2.34	4.34
TCTATTAGGTGAAGGGCAACCGACGAGTCCGTTT	0.937	1.07	0.449	0.669	0.667	2.44	4	5.18	4.86	5.44
CCTTACGGGTCACTCCAGGTTTTAGCATCGGAGT	4.87	5.1	0.102	2.85	-0.172	4.69	3.06	3.81	0.53	2.55
AGAATGAGGTTATTAAGATCACGGAATTGCGGTC	1.57	1.78	0.215	1.57	0.0573	3.18	1.99	2.7	0.647	1.6
CCTCGAAGGACAGAAGGTCAGAGCTGTCCGCTTT	1.13	1.56	0.132	1.28	-0.573	1.83	0.0228	0.429	-0.598	0.107
GCTGCTATGTCAGGTTGGTCAGCTAACGGGTACG	-0.0269	-0.171	-0.277	-0.513	-0.58	-0.327	-0.164	-0.401	-0.739	-0.312
TCATATAGGTAAGCAGGTGAAAGTCCGTAAGTTA	0.125	0.178	-0.0439	0.39	-0.523	1.74	2.16	3.14	3.46	3.36
TCATATAGGTAAATGCTATGTGAAAGTCCGATCT	0.801	0.648	0.000605	0.522	-0.0167	1.13	1	2.16	3.62	3.03
ATCTATAGGTAAAGTTCAGTGAAAGATCGATAGA	1.21	1.7	1.38	1.19	0.71	2.2	3.67	4.69	2.81	4.71
CGTCAAAGTTCAACTAAGGTAACGGAAAGCACGC	6.73	6.18	3.33	4.2	2.03	5.27	4.86	5.75	1.99	4.58
TTTCCAAGGTGAAGGTCGTTGATCCCTCTGTAGA	2.77	2.31	0.296	1.8	-0.21	2.81	2.68	3.7	1.88	3.35
TCTTGTAGATCAATAGAGGTTAAGAATGTGCGCT	0.658	2.14	0.456	1.44	0.239	1.91	0.259	1.56	2.73	1.97
AGTCAAAGTTTAGGACGAGGTAACGTAAAGCACG	0.493	-0.103	-0.205	-0.158	-0.175	0.331	0.904	0.793	0.252	0.625
CATACAGGGTCAGCTAGGCCAGCGTAGGGACGGC	4.29	2.94	-0.144	1.98	0.387	4.38	3.25	2.9	0.559	2.04
